uPA generation – cell surface uPA generation inhibition; Potency, µM (highest dose often 38.3 µM), for inactives: top-dose activity change, negative = inhibition, usual class: inhibitors; hit rate 0.31% among 330,000; cell surface uPA generation assay, qHTS; active = well fitted inhibition curve with a large enough effect; inconclusive = small, poorly fitted or top-dose-only effect; inactive = no such curve, though single readings can be large or run the other way; tested in mouse RAW 264.7 cells; also: potency is read from the fitted curve at half-maximal effect; nearly all actives have a fitted effect of over 55% in size
TDP1 cell CPT – growth inhibition of DT40 Tdp1-/-;hTDP1 cells with camptothecin (screen for TDP1 inhibitors) | chicken DT40 Tdp1-/-;hTDP1 cells + 20 nM CPT, ATP luminescence, 48 h | Potency, µM (highest dose often 46.2 µM), for inactives: top-dose activity change, negative = growth inhibition, usual class: inhibitors | hit rate 12% among 420,000; also: potency is read from the fitted curve at half-maximal effect; nearly all actives have a fitted effect of over 55% in size
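Chicken DT40 Tdp1-/- cells complemented with human TDP1, 400 cells/well, exposed to compounds plus 20 nM camptothecin for at least 48 h at 37 C; viability read as ATP content by CellTiter-Glo luminescence.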
TDP1 cell noCPT – qHTS for Inhibitors of human tyrosyl-DNA phosphodiesterase 1 (TDP1): qHTS in cells in absence of CPT | Potency, µM (titrated, usually from 46.2 µM), for inactives: at the highest dose activity change, negative = growth inhibition, hits mostly inhibitors | hit rate 15% among 420,000 | DT40 Tdp1-/- hTDP1 cells, no CPT, ATP luminescence, 48 h; also: potency is read from the fitted curve at half-maximal effect; nearly all actives have a fitted effect of over 55% in size
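A cellular qHTS used chicken DT40 cells lacking endogenous Tdp1 but carrying stably transfected human TDP1. Compounds were applied without camptothecin, and cell growth kinetics were judged by ATP-dependent luminescence after ≥48 hr.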
IL1B secr inh – blocks inflammasome-driven IL-1 beta release; activity change, % at 57.5 µM; hit rate 4.7% among 360,000; THP-1 LPS/ATP IL-1B secretion, AlphaLISA, 16 h; stronger effect = lower value; AID 743279; in the data active = activity change below about -50%; inconclusive = mostly about -30% to -49%
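THP-1 cells pretreated 1 hr with compounds (up to 57.5 uM final), then stimulated with LPS (250 ng/mL final) plus ATP (1.25 mM final); secreted IL-1B measured by AlphaLISA after 16 hr, decreased signal indicating inhibition.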
HT1080 IDH1KD tx – HT-1080 IDH1 knockdown cell toxicity (counter line); hit rate 2% among 360,000; HT-1080 IDH1 knockdown viability, ATP luminescence, 48 h; Potency, µM (highest dose often 46.1 µM), without a hit: at the top dose activity, negative = toxicity, hits mostly cytotoxic;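 also: potency is read from the fitted curve at half-maximal effect; 0% = DMSO wells and -100% = cell-free medium wells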
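CellTiter-Glo luminescence after 48 h compound exposure at 37 degrees C of IDH1-knockdown HT-1080 cells in 5% FBS RPMI. %Activity scaled between DMSO wells and cell-free media wells, with curves fitted and assigned curve classes.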
HT1080NT lethal – kills 2HG-producing HT-1080-NT fibrosarcoma cells; AID 686970; hit rate 1.6% among 360,000; HT-1080-NT fibrosarcoma viability, CellTiter-Glo ATP luminescence, 48 h; Potency, µM (top dose mostly 46.1 µM), for inactives: at the top dose activity, negative = less viability, most hits filed as cytotoxic;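 also: NT is the 2HG producing partner of a matched IDH1 knockdown line; potency is read from the fitted curve at half-maximal effect; 0% = DMSO-treated cells and -100% = media-only wells without cells; nearly all actives have a fitted effect of over 55% in size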
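HT-1080-NT fibrosarcoma cells (2HG-overproducing), 750 cells/well in RPMI with 5% FBS, dosed after 2 h and incubated 48 h at 37C. CellTiter-Glo luminescence normalized to DMSO and no-cell wells; concentration-response curves fitted and classed.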
Active calls of the source: *; ! = repeats disagree. In the library only some 19% were active in any assay of this set; here they are far more common. Unless noted, calls follow the shape of the dose curve; as a rule, active = well fitted curve in the direction sought with a large enough effect; inconclusive = small, poorly fitted or top-dose-only effect, or another doubt; inactive = no such curve, though single readings can be large; an effect the other way counts as inactive or inconclusive. Unless noted, % is scaled to controls: 0 for no effect and ±100 for the full control effect.

COc1ccc(Nc2nc(N)c3ccccc3n2)c(OC)c1 was read as uPA generation -6%, TDP1 cell CPT 12%, TDP1 cell noCPT -34%, HT1080 IDH1KD tx inconclusive and HT1080NT lethal -22%.
`O=C(Nc1ccc2c(c1)N(C1CCCC1)C(=O)c1ccccc1S2)c1ccccc1` gave TDP1 cell CPT inconclusive and TDP1 cell noCPT 12µM*.
COC(=O)C1=C(C)N(Cc2ccccc2)C(=NCCCCO)N[C@H]1CCc1ccccc1 was read as uPA generation -8%, TDP1 cell CPT inconclusive, TDP1 cell noCPT 16µM*, IL1B secr inh inconclusive, HT1080 IDH1KD tx -5% and HT1080NT lethal -9%.
Screening CCOc1ccc(NC(=O)NCCCn2c(C)nc3cc(C)c(C)cc32)cc1 returned uPA generation 3%, TDP1 cell CPT inconclusive, TDP1 cell noCPT inconclusive, IL1B secr inh -7, HT1080 IDH1KD tx -1% and HT1080NT lethal 1%.
For Cn1ncc2c(NNC(=O)c3ccc(Cl)cc3Cl)ncnc21 the results were uPA generation -3%, TDP1 cell CPT -6%, TDP1 cell noCPT inconclusive, IL1B secr inh 27, HT1080 IDH1KD tx 6% and HT1080NT lethal -1%.
`COc1ccc(CN2C[C@@H](CO)O[C@@H](n3cnc4c(NC5CCC5)ncnc43)C2)cc1` gave TDP1 cell CPT inconclusive, TDP1 cell noCPT inconclusive, IL1B secr inh -14, HT1080 IDH1KD tx 5% and HT1080NT lethal 4%.
Screening CCS(=O)(=O)c1ncc(N(Cc2cccc(F)c2)Cc2ccco2)c(C(=O)Nc2ccccc2Cl)n1 returned TDP1 cell CPT inconclusive and TDP1 cell noCPT 6.5µM*.
For CC1CCN(CC(=O)Nc2ccccc2-c2ccccc2)CC1 the results were uPA generation 12%, TDP1 cell CPT 18µM*, TDP1 cell noCPT inconclusive, IL1B secr inh 2, HT1080 IDH1KD tx 4% and HT1080NT lethal 10%.
`COc1ccccc1N(CC(=O)N1CCCC1)S(=O)(=O)c1cc([N+](=O)[O-])ccc1Cl` gave uPA generation -24%, TDP1 cell CPT 16µM*, TDP1 cell noCPT inconclusive, IL1B secr inh -26, HT1080 IDH1KD tx 5% and HT1080NT lethal 2%.
For O=C1NC(c2ccccc2O)Nc2ccccc21 (configuration not stated) the results were uPA generation 1%, TDP1 cell CPT -19%, TDP1 cell noCPT -17%, IL1B secr inh 21, HT1080 IDH1KD tx 1% and HT1080NT lethal 0%.
Screening CCc1ccccc1NC(=O)/C(=C/c1ccco1)c1ccccc1 returned uPA generation 13%, TDP1 cell CPT inconclusive, TDP1 cell noCPT 18µM*, IL1B secr inh -15, HT1080 IDH1KD tx 4% and HT1080NT lethal -2%.
Screening NC(=O)C1CCN(C(=O)c2ccc3c(=O)n(Cc4ccco4)c(SCc4ccc([N+](=O)[O-])cc4)nc3c2)CC1 returned uPA generation -9%, TDP1 cell CPT inconclusive, TDP1 cell noCPT inconclusive, IL1B secr inh -19, HT1080 IDH1KD tx -3% and HT1080NT lethal -5%.
Screening Cc1ccc(N2CCN(S(=O)(=O)c3cccc4ccccc34)CC2)cc1Cl returned TDP1 cell CPT -26% and TDP1 cell noCPT -21%.
For CCOC(=O)CC(=O)CSc1nc2ccc(OC)cc2cc1C the results were uPA generation 3%, TDP1 cell CPT -4%, TDP1 cell noCPT -21%, IL1B secr inh -5, HT1080 IDH1KD tx 22% and HT1080NT lethal 10%.
`COC(=O)c1cc2sccc2n1CC(=O)Nc1ccc(OC)c(OC)c1` gave TDP1 cell CPT -17% and TDP1 cell noCPT -16%.
For CCC1CN(C(=O)C2CCN(S(=O)(=O)c3c(C)noc3/C=C/c3ccccc3F)CC2)c2cc(Cl)ccc2O1 (configuration not stated) the results were TDP1 cell CPT -1% and TDP1 cell noCPT -23%.
For Cc1ccccc1OCCCCn1c(CCNC(=O)C(C)(C)C)nc2ccccc21 the results were TDP1 cell CPT 13µM* and TDP1 cell noCPT 8.2µM*.
For CNc1nc(Oc2cccc(F)c2)c2sccc2n1 the results were TDP1 cell CPT -24%, TDP1 cell noCPT -26%, IL1B secr inh 24, HT1080 IDH1KD tx 1% and HT1080NT lethal 15%.
For COc1ccccc1-c1sc2cc3c(cc2c1-c1ccc(OCCN2CCCCC2)cc1)OCO3 the results were uPA generation -17%, TDP1 cell CPT 16µM*, TDP1 cell noCPT 12µM*, IL1B secr inh inconclusive, HT1080 IDH1KD tx inconclusive and HT1080NT lethal inconclusive.
Screening CCN(C(=O)CSc1nc2nc(C)cc(C)n2n1)c1cccc(C)c1 returned uPA generation 8%, TDP1 cell CPT 3%, TDP1 cell noCPT -10%, IL1B secr inh -14, HT1080 IDH1KD tx -3% and HT1080NT lethal 2%.
O=C(CCN1C(=O)/C(=C\c2ccc(F)cc2)SC1=S)Nc1ccc(O)cc1 was read as uPA generation -2%, TDP1 cell CPT -13%, TDP1 cell noCPT 23µM*, IL1B secr inh inactive, HT1080 IDH1KD tx -10% and HT1080NT lethal -9%.
`Cc1cc(C)nc(NC(=NCCc2c[nH]c3ccccc23)NC(=O)Nc2cccc([N+](=O)[O-])c2)n1` gave uPA generation 0%, TDP1 cell CPT 13µM*, TDP1 cell noCPT 7.3µM*, IL1B secr inh -1, HT1080 IDH1KD tx -6% and HT1080NT lethal -3%.
For CCOc1cc(NC(=S)Nc2ccccc2)c(OCC)cc1NC(=O)c1ccccc1 the results were uPA generation 9%, TDP1 cell CPT 18µM*, TDP1 cell noCPT 26µM*, IL1B secr inh -1, HT1080 IDH1KD tx 0% and HT1080NT lethal 1%.
CCOc1cc(C(=O)NCc2ccc3c(c2)CCN3C(=O)c2ccc(F)cc2)cc(OCC)c1OCC was read as TDP1 cell CPT inconclusive and TDP1 cell noCPT 26µM*.
`O=c1/c(=C\c2cccnc2)sc2nc3ccccc3n12` gave uPA generation -1%, TDP1 cell CPT -11%, TDP1 cell noCPT inconclusive, IL1B secr inh 19, HT1080 IDH1KD tx 8% and HT1080NT lethal 24%.
For COc1ccc(NC(=O)CCc2c(C)nn(-c3ccc(N4CCCC4)nn3)c2C)cc1Cl the results were TDP1 cell CPT inconclusive and TDP1 cell noCPT 16µM*.
For COc1ccc(Cl)cc1CC1(C)C(=O)Nc2ccc(-c3ccccc3OC)cc21 (configuration not stated) the results were TDP1 cell CPT 21µM*, TDP1 cell noCPT 12µM*, IL1B secr inh -10, HT1080 IDH1KD tx inconclusive and HT1080NT lethal inconclusive.
For CCCCCCCCNCCS(=O)(=O)NCc1ccccc1OC the results were uPA generation -12%, TDP1 cell CPT -93%, TDP1 cell noCPT -87%, IL1B secr inh inconclusive, HT1080 IDH1KD tx -16% and HT1080NT lethal -11%.
